{
  "source": "PubChem BioAssay (Tox21)",
  "note": "Results filed as inconclusive are left out. Entries that show only a call come without a potency. Active and inactive are the calls of the source. The call rests on the fitted dose curve; in most records, active means well fitted curve in the direction sought with a large enough effect in the repeat runs; inconclusive means weak or mixed curves; inactive means no such curve, though single readings can be large; an effect the other way counts as inactive or inconclusive. Residues, ends and D or L forms follow the SMILES beside them.",
  "data": [
    {"system": "not listed separately", "test": "qHTS assay to identify small molecule antagonists of the constitutive androstane receptor (CAR) signaling pathway - cell viability counter screen (AID 1224837); further: nearly all actives have a fitted effect of over 45% in size", "conditions": "HepG2-CYP2B6-hCAR viability, CellTiter-Fluor, 23 h, co-treated with 50 nM CITCO; series mostly up to 92.4 µM", "method_in_brief": "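Counter screen run in HepG2-CYP2B6-hCAR cells: 4 hr settle, compound titration (15 concentrations) with 50 nM CITCO, 23 hr at 37 C/5% CO2, CellTiter-Fluor fluorescence.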", "values": [
      {"smiles": "O=C(c1ccccc1)C(O)c1ccccc1", "note": "(stereo unspecified)", "Potency": "inactive"},
      {"smiles": "O=c1cc[nH]c(=S)[nH]1", "Potency": "inactive"},
      {"smiles": "CC(O)CO", "note": "(stereo unspecified)", "Potency": "inactive"},
      {"smiles": "Nc1ccc(S(=O)(=O)c2ccc(N)cc2)cc1", "Potency": "inactive"},
      {"smiles": "Cc1cn([C@H]2C[C@H](N=[N+]=[N-])[C@@H](CO)O2)c(=O)[nH]c1=O", "Potency": "inactive"},
      {"smiles": "Cc1ccc(C)c(OCCCC(C)(C)C(=O)O)c1", "Potency": "inactive"},
      {"smiles": "OCCc1ccccc1", "Potency": "inactive"},
      {"smiles": "CCOc1ccc(NC(=O)CC(C)O)cc1", "note": "(stereo unspecified)", "Potency": "inactive"},
      {"smiles": "CCCNC(=O)NS(=O)(=O)c1ccc(Cl)cc1", "Potency": "inactive"},
      {"smiles": "O=C(O)CS", "Potency": "inactive"},
      {"smiles": "Nc1ccn([C@H]2CC[C@@H](CO)O2)c(=O)n1", "Potency": "inactive"},
      {"smiles": "OC(Cn1cncn1)(Cn1cncn1)c1ccc(F)cc1F", "Potency": "inactive"},
      {"smiles": "CNC[C@H](O)c1cccc(O)c1", "Potency": "inactive"},
      {"smiles": "O=C(c1ccccc1)c1ccccc1", "Potency": "inactive"},
      {"smiles": "O=C(O)CCCCC(=O)O", "Potency": "inactive"},
      {"smiles": "NC(=O)c1ccccc1O", "Potency": "inactive"},
      {"smiles": "Nc1ccc(O)c(C(=O)O)c1", "Potency": "inactive"},
      {"smiles": "O=C(O)c1cccc([N+](=O)[O-])c1", "Potency": "inactive"},
      {"smiles": "O=C(O)c1cccnc1", "Potency": "inactive"},
      {"smiles": "O=C(O)C(=O)O", "Potency": "inactive"},
      {"smiles": "Cn1c(=O)c2[nH]cnc2n(C)c1=O", "Potency": "inactive"},
      {"smiles": "CCCN(CCC)S(=O)(=O)c1ccc(C(=O)O)cc1", "Potency": "inactive"},
      {"smiles": "Nc1ccc(S(=O)(=O)Nc2nccs2)cc1", "Potency": "inactive"},
      {"smiles": "CCCC(O)C(CC)CO", "note": "(stereo unspecified)", "Potency": "inactive"},
      {"smiles": "COc1c2occc2cc2ccc(=O)oc12", "Potency": "inactive"},
      {"smiles": "O=C(O)/C=C\\C(=O)O", "Potency": "inactive"},
      {"smiles": "NS(=O)(=O)c1cc(C(=O)O)c(NCc2ccco2)cc1Cl", "Potency": "inactive"},
      {"smiles": "Cn1cc[nH]c1=S", "Potency": "inactive"},
      {"smiles": "COC(=O)[C@H](Cc1ccccc1)NC(=O)[C@@H](N)CC(=O)O", "note": "(H-Asp-Phe-OMe)", "Potency": "inactive"},
      {"smiles": "CCCC(CCC)C(=O)O", "Potency": "inactive"},
      {"smiles": "O=S(=O)(O)NC1CCCCC1", "Potency": "inactive"},
      {"smiles": "CC(=O)OCC(COC(C)=O)OC(C)=O", "Potency": "inactive"},
      {"smiles": "O=NO", "Potency": "inactive"}
    ]},
    {"target": "Nuclear receptor subfamily 1 group I member 3 (Homo sapiens) (UniProt Q14994)", "sequence (Q14994 whole entry, looked up)": "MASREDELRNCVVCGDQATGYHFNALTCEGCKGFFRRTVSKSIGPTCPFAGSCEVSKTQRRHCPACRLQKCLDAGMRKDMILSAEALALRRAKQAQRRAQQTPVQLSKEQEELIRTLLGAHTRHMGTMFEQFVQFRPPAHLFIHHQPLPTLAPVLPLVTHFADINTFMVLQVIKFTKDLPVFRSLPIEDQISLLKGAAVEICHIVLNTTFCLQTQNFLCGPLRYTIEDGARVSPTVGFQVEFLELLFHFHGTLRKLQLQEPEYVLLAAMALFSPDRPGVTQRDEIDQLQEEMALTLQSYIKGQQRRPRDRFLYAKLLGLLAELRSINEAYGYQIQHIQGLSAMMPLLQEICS", "test": "qHTS assay to identify small molecule antagonists of the constitutive androstane receptor (CAR) signaling pathway (AID 1224838); further: nearly all actives have a fitted effect of over 40% in size", "conditions": "HepG2-CYP2B6-hCAR luciferase, CITCO-stimulated, 24 h; series mostly up to 92.4 µM", "method_in_brief": "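Cell line: HepG2 double-stable for hCAR and CYP2B6-2.2kb reporter. Agonist: CITCO, 50 nM final. Compounds: 15 concentrations, 24 h, 37 C. Detection: ONE-Glo luminescence.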", "values": [
      {"smiles": "O=C(c1ccccc1)C(O)c1ccccc1", "note": "(stereo unspecified)", "Potency": "inactive"},
      {"smiles": "O=c1cc[nH]c(=S)[nH]1", "Potency": "inactive"},
      {"smiles": "CNC[C@H](O)c1cccc(O)c1", "Potency": "inactive"},
      {"smiles": "Nc1ccc(O)c(C(=O)O)c1", "Potency": "inactive"},
      {"smiles": "O=C(O)c1cccnc1", "Potency": "inactive"},
      {"smiles": "O=C(O)/C=C\\C(=O)O", "Potency": "inactive"},
      {"smiles": "O=S(=O)(O)NC1CCCCC1", "Potency": "inactive"},
      {"smiles": "O=NO", "Potency": "inactive"}
    ]}
  ]
}
